Screening data from PubChem.
Compounds with a hit are over-represented: about 20% of the library has one in this group of screens.
Pf growth 48h: inhibits P. falciparum growth in the first generation, 48 h. Potency, µM (titrated, usually from 28.7 µM), for inactives: top-dose activity change, negative = inhibition, most hits filed as inhibitors. AID 504832. 310,000 compounds, 5.9% hits. P. falciparum luciferase growth in erythrocytes, 48 h; further: potency means the concentration at half of the fitted maximal effect; on the % scale 0 is the no-effect control and ±100 the full control effect
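First compound was added to culture medium, then infected red cells at 0.1% parasitemia and 2% hematocrit (final). After incubation at 37 C under 5% CO2, luciferase detection reagent was dispensed and light output recorded.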
HCMV inh: human cytomegalovirus inhibition. HFF cells, HCMV-luciferase reporter, 72 h; hits give low values. activity change, negative = inhibition, % at 57.5 µM. 410,000 compounds, 4.5% hits. AID 1259415; in the data active means activity change below about -60%; inconclusive means no clear call, values can overlap the other calls; inactive means above about -39%; further: on the % scale 0 is the no-effect control and ±100 the full control effect
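Screen run at 2 compound doses on HFFs infected with reporter HCMV, MOI 1 PFU/cell. Luciferase activity from cell lysates at 72 h post infection gave inhibition relative to buffer-only and Salinomycin wells.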
Shiga toxin inh: Shiga toxin inhibition; Vero cells, Shiga toxin protein synthesis inhibition reporter; inhibition, % at 38.7 µM; 290,000 compounds, 9.2% hits; in the data active means inhibition mostly above about 28%, no sharp cut-off; inactive means mostly below about 43%; further: 0% is about no effect
Pf growth 96h: P. falciparum growth inhibition at 96 hour, primary screen for plastid delayed-death inhibitors; P. falciparum luciferase reporter growth, 96 h; Potency, µM (doses to about 28.7 µM), for inactives: top-dose activity change, negative = inhibition, usual class: inhibitors; 320,000 compounds, 6.9% hits; AID 504834; further: potency means the concentration at half of the fitted maximal effect; on the % scale 0 is the no-effect control and ±100 the full control effect
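Luminescence readout: decreased luciferase signal marks inhibited growth of reporter-expressing P. falciparum in infected red cells (2% hematocrit, 0.05% parasitemia final), exposed to compound two generations (96 h, 37 C, 5% CO2).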
Cycloheximide cs: counter-screen for Shiga toxin inhibitors: cycloheximide protein synthesis inhibition; max response, %; cell reporter, cycloheximide protein synthesis inhibition counterscreen; 300,000 compounds, 12% hits; AID 2314; in the data active means max response mostly above about 13%, no sharp cut-off; inactive means mostly below about 14%; further: read at 38.3 µM for the half of the compounds with a filed dose; 0% is about no effect
Starred values were filed as active, the others as inactive; i = inactive; ? = inconclusive; · = no result given. Unless noted, the call rests on the fitted dose curve; in most records, active means well fitted inhibition curve with a large enough effect; inconclusive means small, poorly fitted or top-dose-only effect, or another doubt; inactive means no such curve, though single readings can be large or run the other way.

SMILES	Pf growth 48h	HCMV inh	Shiga toxin inh	Pf growth 96h	Cycloheximide cs
N/C(=N\c1nc2ccccc2o1)NC(=O)c1ccccc1	·	88	49*	62%	46*
COc1ccccc1CNS(=O)(=O)c1cc(C(=O)Nc2cccc(C(F)(F)F)c2)ccc1F	·	-67*	·	·	·
COC(=O)c1ccc(NC(=O)C2CC(=O)N(c3ccc(C)cc3)C2)cc1 (centres undefined)	10%	80	21	25%	17*
O=C1c2ccccc2NC2CCCCC12 (centres undefined)	1.9µM*	-19	-3	3%	-3
O=C(CCCn1c(=O)oc2ccccc21)N1CCc2ccccc2C1	26%	93	38*	?	27*
COc1ccc(Cl)cc1-c1noc([C@@H]2O[C@H](CO)[C@H](O)[C@H](O)[C@H]2O)n1	·	-73*	·	·	·
COc1ccc(C2CC(c3ccc(C)cc3)=NN2C(=O)CCC(=O)O)cc1OC (centres undefined)	-1%	-16	-4	?	-1
CC(C)C[C@H]1CNC(=O)C(=O)N1C[C@@H]1CCCN1C[C@H](Cc1ccc(O)cc1)N1C[C@H](Cc2ccccc2)N(CC2CCCCCC2)C(=O)C1=O	·	-4	·	·	·
CSCC[C@H](NC(=O)[C@H]1CC[C@H](CNC(=O)[C@@H](N)Cc2ccccc2)CC1)C(=O)O	24%	1	2	-1%	-3
O=Cc1cn(CC(O)CN2CCCCC2)c2ccccc12 (centres undefined)	27%	12	14	?	-1
COc1cccc(C2CC(c3cccc(NS(C)(=O)=O)c3)=NN2C(=O)c2ccccc2)c1OC (centres undefined)	1.9µM*	-73*	-12	?	-2
CCC(=O)N1CCc2cc(CNS(=O)(=O)c3c(C)cc(C)cc3C)ccc21	·	-35	·	·	·
Cc1ccc(O)c(CO)n1	-19%	0	-6	13%	-2
CSc1ncccc1C(=O)OCC(=O)NCCc1ccccc1	·	-8	·	·	·
COc1ccc(-c2cc(C(=O)OCC(=O)NC3CC3)c3ccccc3n2)cc1	10%	0	·	41%	·
O=C(NCCc1ccccc1)C(=O)Nc1ccc2c(c1)OCCO2	113%	28	74*	?	27*
Cc1ccc(C2=Nc3ccccc3N=C(C(Cl)Cl)C2)cc1	20%	38	123*	-3%	41*
O=S(=O)(NCc1nc2cccnc2n1Cc1ccccc1)c1ccc2c(c1)CCCC2	·	19	·	·	·
CCOc1ccc(C(C(=O)NCC2CCCO2)N(Cc2cccc(OC)c2)C(=O)c2snc(C(N)=O)c2N)cc1 (centres undefined)	13µM*	15	-6	?	-4
CC(C)n1c(=O)c2ccccc2n1Cc1cn(Cc2cccs2)nn1	·	-7	·	·	·
N/C(Cc1cccc2ccccc12)=N\OC(=O)c1cccs1	13µM*	·	-2	10%	-2
Nc1ccc(-c2cnc(-c3ccc(N)cc3)nc2)cc1	65%	43	33	22%	51*
COc1ccccc1N1CCN(C(=O)c2cccc3c(=O)c(C)c(-c4ccccc4)oc23)CC1	?	-66*	-3	?	0
O=C(CCc1nnc2ccc(N3CCCC3)nn12)Nc1ccc(F)cc1F	-12%	-40	-10	2%	-5
Cc1ccc2c(c1)C(=O)C(=O)N2CCCOc1ccccc1	-14%	-35	26	0%	14*
SMILES	Pf growth 48h	HCMV inh	Shiga toxin inh	Pf growth 96h	Cycloheximide cs
COc1ccc2c(c1)c(CC(=O)Nc1ccc(C)cc1)c(C)n2C(=O)c1ccc(Cl)cc1	·	-15	-9	-13%	-1
CCn1c2ccccc2c2cc(NC(=O)c3ccc(C)c([N+](=O)[O-])c3)ccc21	-27%	1	8	44%	11
CCCc1c(C)nc2ccc(OC)cc2c1SCCC(=O)O	10%	-2	-11	12µM*	-4
CC(Nc1nc(-c2ccc(F)cc2)cs1)c1nc2cc(Cl)c(N3CCCCC3)cc2n1CCCO (centres undefined)	·	-65*	·	·	·
CCCCCNC(=O)CCCCCn1c(=O)[nH]c2ccsc2c1=O	·	-6	·	·	·
COc1ccc(/C=C2\CCn3c2nc2ccccc2c3=O)cc1OC	209%	·	21	131%	28*
CC(=O)Nc1ccc(S(=O)(=O)N2c3ccccc3C(C)=CC2(C)C)cc1	-23%	-80*	-13	-26%	-1
Cc1cc([N+](=O)[O-])cc(C)c1OCC(=O)N/N=C/c1ccc(OC(=O)c2ccccc2)cc1	?	-35	-8	2.1µM*	-2
CCOC(=O)c1c(C)[nH]c(-c2csc(C)n2)c1C	60%	9	62*	83%	33*
Cc1cc(C)c(C(=O)COC(=O)C2CCN(c3ccc(C(F)(F)F)cn3)CC2)c(C)c1	?	52	·	?	·
COc1ccc(Cl)cc1NC(=O)Cn1c(=O)n(Cc2cccs2)c(=O)c2cccnc21	·	-26	·	·	·
CC1SCC(=NOCc2ccccc2)CS1 (centres undefined)	71%	-5	114*	40%	38*
COc1ccc(N(C(=O)/C=C/C(=O)Nc2cc(C)on2)C(C(=O)NC2CCCC2)c2ccccc2C)cc1 (centres undefined)	9.3µM*	-64*	-11	5%	-3
COCCCn1c(=N)c(C(=O)NCC2CCCO2)cc2c(=O)n3cc(C)ccc3nc21 (centres undefined)	·	-3	·	·	·
Cc1onc(-c2ccccc2)c1C(=O)Nc1ccc(S(=O)(=O)N2CCOCC2)cc1	-12%	5	-16	196%	-7
O=C(Nc1cc2c(cc1Cl)OCCCO2)c1ccccc1	138%	13	99*	·	31*
CCn1c(-c2ccc3[nH]c(C)c(C)c3c2)n[nH]c1=S	18%	20	-13	48%	-5
CS(=O)(=O)N(CC(N)=O)c1cccc(Br)c1	7%	12	-4	3.7µM*	-1
CCNc1nc(NCC)nc(OCCOC(=O)c2ccccc2)n1	-17%	4	25	?	6
Cc1ccc(-c2csc3ncnc(SCC(=O)NCC4CCCO4)c23)cc1 (centres undefined)	?	-12	·	?	·
Cc1nc2cc(N)ccc2n1C1CCCCC1	-5%	-25	-12	96%	10
CCOC(=O)N1CCN(Cc2nc3cc(NC(=O)c4cccs4)ccc3n2CC)CC1	2.9µM*	-16	7	113%	25*
C/C(=N\NC(=O)c1nn(C)cc1Br)c1cccc(NC(=O)C(C)(C)C)c1	?	17	98*	?	32*
O=C(CCCc1ccccc1)c1ccccc1	194%	40	97*	268%	46*
COCCNC(=O)C(=O)NCC(c1ccc2c(c1)OCO2)N1CCOCC1 (centres undefined)	·	19	·	·	·
CCc1ccc([C@@H]2C[C@H]3CN(Cc4ccccc4OC)C(=O)[C@]34CCCN24)cc1	5.9µM*	2	-5	?	-2
Cc1cc(/C=N/NC(=O)Cn2c3ccccc3c(=O)c3ccccc32)c(C)n1-c1ccccc1	?	?	20	?	10
CCOC(=O)c1cccc(NC(=O)c2ccccc2C)c1	3%	10	6	92%	18
Fc1ccc(F)c(C2=NNC(=Nc3ccccc3F)SC2)c1	?	?	150*	?	130*
COc1ccc2c(c1)C(c1cc(OC)c(OC)c(OC)c1)CC(=O)O2 (centres undefined)	·	·	i	·	8
